Reference: the supplement of paper PMC11732987, “Enantioselective OTUD7B fragment discovery through chemoproteomics screening and high-throughput optimisation” (Communications Chemistry, 2025)

What was measured:
Assay in all cases: log2 ratio of Biotin-Ahx-Ub-VS probe labelling (fragment/DMSO); higher = less target engagement (more negative = stronger competition), active = hit call of the paper (q ≤ 0.05, log2 ratio ≤ -1)
Conditions in all cases: compound concentration: 200 uM; treatment time: 3 h
USP42 = target: T1, USP42 (UniProt Q9H9J4)
T1 sequence (whole entry): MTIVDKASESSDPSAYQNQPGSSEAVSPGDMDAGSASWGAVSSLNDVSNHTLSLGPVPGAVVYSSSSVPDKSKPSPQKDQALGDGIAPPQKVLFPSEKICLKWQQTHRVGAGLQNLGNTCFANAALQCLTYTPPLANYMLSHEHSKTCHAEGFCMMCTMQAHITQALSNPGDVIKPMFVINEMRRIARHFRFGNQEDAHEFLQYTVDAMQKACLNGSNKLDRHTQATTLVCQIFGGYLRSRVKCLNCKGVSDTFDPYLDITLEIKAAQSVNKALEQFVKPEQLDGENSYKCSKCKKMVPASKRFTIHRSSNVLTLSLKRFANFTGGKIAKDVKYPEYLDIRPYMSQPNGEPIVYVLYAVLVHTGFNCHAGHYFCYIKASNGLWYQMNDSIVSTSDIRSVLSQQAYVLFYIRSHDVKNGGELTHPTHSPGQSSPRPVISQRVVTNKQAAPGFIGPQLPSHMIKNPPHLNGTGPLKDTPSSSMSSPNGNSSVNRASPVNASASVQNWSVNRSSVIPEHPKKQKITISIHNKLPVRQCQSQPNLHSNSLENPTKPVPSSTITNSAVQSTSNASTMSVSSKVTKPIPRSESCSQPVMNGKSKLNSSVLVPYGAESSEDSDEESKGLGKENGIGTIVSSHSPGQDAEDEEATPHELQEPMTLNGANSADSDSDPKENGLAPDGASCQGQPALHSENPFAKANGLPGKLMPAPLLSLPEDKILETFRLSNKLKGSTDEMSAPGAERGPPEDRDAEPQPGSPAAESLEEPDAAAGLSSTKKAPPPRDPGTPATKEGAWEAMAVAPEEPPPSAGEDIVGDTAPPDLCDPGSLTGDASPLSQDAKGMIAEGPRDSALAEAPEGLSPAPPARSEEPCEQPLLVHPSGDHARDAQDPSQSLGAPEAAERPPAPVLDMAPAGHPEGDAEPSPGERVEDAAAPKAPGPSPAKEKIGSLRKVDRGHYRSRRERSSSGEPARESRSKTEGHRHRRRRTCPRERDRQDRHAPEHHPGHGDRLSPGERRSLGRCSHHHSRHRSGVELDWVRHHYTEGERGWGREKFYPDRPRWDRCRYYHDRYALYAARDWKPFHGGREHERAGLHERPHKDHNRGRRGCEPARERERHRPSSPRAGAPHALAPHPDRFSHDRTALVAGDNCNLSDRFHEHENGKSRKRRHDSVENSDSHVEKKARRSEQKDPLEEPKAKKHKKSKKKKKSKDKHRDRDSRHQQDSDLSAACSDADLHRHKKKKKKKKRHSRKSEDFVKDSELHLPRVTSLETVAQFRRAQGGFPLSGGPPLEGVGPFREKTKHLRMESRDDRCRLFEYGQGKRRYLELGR
Summary of the method: (§1)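 Triplicate samples of HEK293T lysate, 495 µg each, received fragment at 200 µM or vehicle for 3 h, followed by Biotin-Ahx-Ub-VS (0.5 µM final) for 1 h. After NeutrAvidin enrichment of labelled DUBs and LysC/trypsin digestion, peptides were run by diaPASEF LC-MS/MS. The values are average log2 fragment/vehicle ratios from global-median-normalised Spectronaut label-free quantities, tested by unpaired t-test on proteins having ≥2 unique peptides.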

USP46 = USP46 (UniProt P62068)
USP46, sequence (P62068 whole entry): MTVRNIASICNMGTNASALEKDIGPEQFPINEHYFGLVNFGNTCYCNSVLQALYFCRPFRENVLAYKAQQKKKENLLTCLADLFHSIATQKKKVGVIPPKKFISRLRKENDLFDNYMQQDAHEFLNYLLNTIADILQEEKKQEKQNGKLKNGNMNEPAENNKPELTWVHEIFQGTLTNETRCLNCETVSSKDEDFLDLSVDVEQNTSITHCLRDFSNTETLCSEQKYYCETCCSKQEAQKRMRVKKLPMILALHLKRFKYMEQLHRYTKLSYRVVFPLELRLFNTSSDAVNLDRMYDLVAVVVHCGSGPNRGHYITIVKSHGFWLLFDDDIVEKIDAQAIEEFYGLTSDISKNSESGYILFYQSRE
Summary of the method: as §1

USP47 = target: T2, USP47 (UniProt Q96K76)
T2 sequence (whole entry): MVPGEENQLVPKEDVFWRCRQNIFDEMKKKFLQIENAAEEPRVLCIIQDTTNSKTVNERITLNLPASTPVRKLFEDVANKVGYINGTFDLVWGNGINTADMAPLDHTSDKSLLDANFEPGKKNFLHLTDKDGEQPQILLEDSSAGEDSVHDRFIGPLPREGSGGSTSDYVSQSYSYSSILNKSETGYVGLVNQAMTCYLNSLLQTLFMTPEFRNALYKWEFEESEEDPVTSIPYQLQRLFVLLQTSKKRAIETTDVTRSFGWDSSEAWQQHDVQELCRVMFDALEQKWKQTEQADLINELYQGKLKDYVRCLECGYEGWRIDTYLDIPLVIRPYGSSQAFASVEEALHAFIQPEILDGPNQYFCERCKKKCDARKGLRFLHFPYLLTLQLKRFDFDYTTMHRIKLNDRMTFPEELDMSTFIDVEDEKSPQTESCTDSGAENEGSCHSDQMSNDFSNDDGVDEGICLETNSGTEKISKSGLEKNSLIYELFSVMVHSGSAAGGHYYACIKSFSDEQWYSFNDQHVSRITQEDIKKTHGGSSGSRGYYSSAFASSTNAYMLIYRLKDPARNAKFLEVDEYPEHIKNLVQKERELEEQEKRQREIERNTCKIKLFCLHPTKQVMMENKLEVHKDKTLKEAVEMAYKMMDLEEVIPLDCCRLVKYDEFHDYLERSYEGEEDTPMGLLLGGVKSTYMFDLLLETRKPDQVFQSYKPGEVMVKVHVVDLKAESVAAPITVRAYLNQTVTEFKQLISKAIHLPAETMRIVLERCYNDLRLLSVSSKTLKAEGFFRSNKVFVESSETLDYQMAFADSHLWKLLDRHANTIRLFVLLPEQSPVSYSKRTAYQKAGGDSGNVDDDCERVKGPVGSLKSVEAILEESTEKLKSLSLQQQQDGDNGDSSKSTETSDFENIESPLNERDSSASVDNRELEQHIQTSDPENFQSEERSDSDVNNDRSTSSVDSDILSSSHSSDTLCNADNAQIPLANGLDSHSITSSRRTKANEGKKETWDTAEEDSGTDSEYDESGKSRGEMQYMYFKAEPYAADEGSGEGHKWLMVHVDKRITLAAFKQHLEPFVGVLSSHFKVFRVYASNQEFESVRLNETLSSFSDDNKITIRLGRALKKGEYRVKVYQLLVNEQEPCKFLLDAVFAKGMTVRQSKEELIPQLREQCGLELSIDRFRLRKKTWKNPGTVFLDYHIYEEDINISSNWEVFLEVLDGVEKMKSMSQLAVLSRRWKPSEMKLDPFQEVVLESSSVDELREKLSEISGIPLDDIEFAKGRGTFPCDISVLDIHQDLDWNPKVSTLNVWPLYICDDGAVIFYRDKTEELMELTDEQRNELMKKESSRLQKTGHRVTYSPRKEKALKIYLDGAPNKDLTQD
Summary of the method: as §1

USP48 = target: T3, USP48 (UniProt Q86UV5)
T3 sequence (whole entry): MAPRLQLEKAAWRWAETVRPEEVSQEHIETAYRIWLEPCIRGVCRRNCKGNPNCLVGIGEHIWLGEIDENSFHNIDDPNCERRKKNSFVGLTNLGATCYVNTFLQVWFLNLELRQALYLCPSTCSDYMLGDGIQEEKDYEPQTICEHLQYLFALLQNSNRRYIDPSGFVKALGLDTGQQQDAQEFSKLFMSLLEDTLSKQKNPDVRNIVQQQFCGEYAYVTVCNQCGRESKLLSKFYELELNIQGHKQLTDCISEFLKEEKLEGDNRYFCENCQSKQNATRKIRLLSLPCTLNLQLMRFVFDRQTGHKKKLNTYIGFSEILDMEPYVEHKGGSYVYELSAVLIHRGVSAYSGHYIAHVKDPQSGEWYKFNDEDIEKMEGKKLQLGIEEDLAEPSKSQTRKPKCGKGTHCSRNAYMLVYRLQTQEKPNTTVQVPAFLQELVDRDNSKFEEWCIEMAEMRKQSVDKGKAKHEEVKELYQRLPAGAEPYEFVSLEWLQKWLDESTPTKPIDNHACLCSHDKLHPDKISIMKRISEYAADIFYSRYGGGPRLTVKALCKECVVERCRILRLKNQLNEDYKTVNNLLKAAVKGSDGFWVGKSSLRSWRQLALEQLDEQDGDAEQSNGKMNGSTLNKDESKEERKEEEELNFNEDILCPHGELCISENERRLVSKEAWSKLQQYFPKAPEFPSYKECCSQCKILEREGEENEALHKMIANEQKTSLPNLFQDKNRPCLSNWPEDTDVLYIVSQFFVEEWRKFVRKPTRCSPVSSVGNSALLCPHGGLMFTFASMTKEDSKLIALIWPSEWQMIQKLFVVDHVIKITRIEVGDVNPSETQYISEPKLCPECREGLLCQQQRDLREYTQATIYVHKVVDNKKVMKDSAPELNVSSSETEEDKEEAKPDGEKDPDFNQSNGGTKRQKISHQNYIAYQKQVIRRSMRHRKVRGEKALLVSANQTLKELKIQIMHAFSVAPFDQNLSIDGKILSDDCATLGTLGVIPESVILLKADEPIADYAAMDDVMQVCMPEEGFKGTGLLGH
Summary of the method: as §1

USP5 = target: T4, USP5 (UniProt P45974)
T4 sequence (whole entry): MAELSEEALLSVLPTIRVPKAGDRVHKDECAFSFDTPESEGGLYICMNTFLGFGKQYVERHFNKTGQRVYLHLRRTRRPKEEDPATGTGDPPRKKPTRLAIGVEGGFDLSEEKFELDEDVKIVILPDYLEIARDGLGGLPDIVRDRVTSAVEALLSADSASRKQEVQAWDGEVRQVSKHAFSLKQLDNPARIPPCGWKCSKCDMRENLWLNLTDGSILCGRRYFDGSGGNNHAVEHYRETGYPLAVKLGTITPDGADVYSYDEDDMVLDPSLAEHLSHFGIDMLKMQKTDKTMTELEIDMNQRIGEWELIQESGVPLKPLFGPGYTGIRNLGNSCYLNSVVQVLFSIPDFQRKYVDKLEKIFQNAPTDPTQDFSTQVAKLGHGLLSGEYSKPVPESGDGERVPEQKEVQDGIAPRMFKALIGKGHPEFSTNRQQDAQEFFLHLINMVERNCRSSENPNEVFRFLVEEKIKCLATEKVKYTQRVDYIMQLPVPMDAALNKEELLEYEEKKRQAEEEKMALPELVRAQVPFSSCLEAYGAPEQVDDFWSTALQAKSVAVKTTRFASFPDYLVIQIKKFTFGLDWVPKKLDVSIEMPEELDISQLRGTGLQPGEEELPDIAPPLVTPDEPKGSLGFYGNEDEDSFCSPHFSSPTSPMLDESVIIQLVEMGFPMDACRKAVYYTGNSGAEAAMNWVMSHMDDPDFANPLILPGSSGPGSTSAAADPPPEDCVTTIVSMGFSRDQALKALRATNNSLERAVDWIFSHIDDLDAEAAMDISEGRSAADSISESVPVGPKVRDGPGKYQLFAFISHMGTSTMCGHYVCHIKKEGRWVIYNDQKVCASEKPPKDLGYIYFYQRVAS
Summary of the method: as §1

USP54 = USP54 (UniProt Q70EL1)
USP54, sequence (Q70EL1 whole entry): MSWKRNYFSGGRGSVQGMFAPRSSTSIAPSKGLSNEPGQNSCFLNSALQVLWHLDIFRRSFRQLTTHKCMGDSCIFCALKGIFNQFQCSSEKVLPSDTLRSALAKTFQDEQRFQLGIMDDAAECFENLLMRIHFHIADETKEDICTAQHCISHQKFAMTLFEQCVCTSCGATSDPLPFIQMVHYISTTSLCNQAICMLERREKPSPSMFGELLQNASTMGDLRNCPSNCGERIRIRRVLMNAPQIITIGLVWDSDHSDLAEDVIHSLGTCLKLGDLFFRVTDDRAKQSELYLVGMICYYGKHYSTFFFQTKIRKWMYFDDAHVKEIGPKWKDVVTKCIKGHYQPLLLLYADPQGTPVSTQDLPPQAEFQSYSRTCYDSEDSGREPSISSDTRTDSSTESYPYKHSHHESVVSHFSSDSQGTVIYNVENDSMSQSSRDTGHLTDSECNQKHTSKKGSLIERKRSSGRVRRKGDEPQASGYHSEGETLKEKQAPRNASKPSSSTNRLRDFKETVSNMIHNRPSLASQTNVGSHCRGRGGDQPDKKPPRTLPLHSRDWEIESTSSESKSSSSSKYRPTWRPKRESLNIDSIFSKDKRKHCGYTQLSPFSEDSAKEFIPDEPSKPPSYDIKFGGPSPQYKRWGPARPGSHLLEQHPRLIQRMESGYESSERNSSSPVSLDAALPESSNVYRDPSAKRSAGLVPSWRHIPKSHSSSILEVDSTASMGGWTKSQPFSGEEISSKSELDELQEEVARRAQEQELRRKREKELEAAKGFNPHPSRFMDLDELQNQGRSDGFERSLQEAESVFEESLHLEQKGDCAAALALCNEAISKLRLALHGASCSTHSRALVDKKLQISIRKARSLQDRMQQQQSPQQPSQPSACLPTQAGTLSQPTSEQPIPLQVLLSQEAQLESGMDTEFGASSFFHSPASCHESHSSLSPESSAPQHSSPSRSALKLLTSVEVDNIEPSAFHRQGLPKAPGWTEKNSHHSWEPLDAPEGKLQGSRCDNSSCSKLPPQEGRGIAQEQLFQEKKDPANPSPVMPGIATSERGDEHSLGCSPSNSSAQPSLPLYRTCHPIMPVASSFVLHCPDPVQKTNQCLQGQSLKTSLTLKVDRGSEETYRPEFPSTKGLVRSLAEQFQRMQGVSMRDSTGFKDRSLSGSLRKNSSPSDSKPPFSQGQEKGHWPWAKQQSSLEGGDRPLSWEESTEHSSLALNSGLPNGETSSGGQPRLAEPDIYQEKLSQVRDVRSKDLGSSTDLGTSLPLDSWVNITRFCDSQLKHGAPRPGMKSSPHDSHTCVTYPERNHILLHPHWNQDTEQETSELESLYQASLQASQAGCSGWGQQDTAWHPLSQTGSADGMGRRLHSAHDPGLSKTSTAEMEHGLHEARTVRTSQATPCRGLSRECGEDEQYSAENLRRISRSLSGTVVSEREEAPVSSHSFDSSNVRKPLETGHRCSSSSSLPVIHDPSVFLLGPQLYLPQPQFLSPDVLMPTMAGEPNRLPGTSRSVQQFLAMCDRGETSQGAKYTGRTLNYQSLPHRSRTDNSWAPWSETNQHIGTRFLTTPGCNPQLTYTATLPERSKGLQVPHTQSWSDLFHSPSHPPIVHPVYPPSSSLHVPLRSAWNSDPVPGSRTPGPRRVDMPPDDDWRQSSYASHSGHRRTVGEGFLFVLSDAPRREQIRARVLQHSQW
Summary of the method: as §1

USP7 = USP7 (UniProt Q93009)
Summary of the method: as §1

USP8 = target: T5, USP8 (UniProt P40818)
T5 sequence (whole entry): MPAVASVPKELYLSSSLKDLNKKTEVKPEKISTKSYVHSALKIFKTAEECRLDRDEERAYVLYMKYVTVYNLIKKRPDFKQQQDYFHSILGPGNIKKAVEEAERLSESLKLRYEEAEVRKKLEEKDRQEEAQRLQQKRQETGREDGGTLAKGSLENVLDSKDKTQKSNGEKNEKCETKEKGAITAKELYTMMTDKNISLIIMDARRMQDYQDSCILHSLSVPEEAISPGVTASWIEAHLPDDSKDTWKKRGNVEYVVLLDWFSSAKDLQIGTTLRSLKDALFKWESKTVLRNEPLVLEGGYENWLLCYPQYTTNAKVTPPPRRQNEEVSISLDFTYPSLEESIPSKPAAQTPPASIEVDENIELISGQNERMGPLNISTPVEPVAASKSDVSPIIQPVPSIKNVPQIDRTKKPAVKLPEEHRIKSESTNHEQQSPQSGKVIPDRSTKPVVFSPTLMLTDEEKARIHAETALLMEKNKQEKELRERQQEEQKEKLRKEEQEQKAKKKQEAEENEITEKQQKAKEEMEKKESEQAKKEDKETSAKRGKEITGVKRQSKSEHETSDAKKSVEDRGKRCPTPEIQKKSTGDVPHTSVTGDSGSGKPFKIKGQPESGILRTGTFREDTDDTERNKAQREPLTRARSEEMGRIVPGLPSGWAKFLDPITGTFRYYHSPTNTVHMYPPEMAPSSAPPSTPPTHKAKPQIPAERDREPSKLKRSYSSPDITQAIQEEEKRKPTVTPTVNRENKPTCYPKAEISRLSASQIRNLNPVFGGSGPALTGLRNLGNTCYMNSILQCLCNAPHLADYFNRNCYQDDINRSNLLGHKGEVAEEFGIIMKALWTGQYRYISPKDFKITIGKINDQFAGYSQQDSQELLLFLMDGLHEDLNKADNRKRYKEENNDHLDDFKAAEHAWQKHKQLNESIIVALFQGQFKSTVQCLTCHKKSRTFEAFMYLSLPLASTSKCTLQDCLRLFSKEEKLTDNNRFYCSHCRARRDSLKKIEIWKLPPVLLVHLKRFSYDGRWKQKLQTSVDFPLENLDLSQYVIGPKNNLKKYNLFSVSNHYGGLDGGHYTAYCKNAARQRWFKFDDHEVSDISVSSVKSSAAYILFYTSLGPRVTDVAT
Summary of the method: as §1

USP9X = USP9X (UniProt Q93008)
USP9X, sequence (Q93008 whole entry): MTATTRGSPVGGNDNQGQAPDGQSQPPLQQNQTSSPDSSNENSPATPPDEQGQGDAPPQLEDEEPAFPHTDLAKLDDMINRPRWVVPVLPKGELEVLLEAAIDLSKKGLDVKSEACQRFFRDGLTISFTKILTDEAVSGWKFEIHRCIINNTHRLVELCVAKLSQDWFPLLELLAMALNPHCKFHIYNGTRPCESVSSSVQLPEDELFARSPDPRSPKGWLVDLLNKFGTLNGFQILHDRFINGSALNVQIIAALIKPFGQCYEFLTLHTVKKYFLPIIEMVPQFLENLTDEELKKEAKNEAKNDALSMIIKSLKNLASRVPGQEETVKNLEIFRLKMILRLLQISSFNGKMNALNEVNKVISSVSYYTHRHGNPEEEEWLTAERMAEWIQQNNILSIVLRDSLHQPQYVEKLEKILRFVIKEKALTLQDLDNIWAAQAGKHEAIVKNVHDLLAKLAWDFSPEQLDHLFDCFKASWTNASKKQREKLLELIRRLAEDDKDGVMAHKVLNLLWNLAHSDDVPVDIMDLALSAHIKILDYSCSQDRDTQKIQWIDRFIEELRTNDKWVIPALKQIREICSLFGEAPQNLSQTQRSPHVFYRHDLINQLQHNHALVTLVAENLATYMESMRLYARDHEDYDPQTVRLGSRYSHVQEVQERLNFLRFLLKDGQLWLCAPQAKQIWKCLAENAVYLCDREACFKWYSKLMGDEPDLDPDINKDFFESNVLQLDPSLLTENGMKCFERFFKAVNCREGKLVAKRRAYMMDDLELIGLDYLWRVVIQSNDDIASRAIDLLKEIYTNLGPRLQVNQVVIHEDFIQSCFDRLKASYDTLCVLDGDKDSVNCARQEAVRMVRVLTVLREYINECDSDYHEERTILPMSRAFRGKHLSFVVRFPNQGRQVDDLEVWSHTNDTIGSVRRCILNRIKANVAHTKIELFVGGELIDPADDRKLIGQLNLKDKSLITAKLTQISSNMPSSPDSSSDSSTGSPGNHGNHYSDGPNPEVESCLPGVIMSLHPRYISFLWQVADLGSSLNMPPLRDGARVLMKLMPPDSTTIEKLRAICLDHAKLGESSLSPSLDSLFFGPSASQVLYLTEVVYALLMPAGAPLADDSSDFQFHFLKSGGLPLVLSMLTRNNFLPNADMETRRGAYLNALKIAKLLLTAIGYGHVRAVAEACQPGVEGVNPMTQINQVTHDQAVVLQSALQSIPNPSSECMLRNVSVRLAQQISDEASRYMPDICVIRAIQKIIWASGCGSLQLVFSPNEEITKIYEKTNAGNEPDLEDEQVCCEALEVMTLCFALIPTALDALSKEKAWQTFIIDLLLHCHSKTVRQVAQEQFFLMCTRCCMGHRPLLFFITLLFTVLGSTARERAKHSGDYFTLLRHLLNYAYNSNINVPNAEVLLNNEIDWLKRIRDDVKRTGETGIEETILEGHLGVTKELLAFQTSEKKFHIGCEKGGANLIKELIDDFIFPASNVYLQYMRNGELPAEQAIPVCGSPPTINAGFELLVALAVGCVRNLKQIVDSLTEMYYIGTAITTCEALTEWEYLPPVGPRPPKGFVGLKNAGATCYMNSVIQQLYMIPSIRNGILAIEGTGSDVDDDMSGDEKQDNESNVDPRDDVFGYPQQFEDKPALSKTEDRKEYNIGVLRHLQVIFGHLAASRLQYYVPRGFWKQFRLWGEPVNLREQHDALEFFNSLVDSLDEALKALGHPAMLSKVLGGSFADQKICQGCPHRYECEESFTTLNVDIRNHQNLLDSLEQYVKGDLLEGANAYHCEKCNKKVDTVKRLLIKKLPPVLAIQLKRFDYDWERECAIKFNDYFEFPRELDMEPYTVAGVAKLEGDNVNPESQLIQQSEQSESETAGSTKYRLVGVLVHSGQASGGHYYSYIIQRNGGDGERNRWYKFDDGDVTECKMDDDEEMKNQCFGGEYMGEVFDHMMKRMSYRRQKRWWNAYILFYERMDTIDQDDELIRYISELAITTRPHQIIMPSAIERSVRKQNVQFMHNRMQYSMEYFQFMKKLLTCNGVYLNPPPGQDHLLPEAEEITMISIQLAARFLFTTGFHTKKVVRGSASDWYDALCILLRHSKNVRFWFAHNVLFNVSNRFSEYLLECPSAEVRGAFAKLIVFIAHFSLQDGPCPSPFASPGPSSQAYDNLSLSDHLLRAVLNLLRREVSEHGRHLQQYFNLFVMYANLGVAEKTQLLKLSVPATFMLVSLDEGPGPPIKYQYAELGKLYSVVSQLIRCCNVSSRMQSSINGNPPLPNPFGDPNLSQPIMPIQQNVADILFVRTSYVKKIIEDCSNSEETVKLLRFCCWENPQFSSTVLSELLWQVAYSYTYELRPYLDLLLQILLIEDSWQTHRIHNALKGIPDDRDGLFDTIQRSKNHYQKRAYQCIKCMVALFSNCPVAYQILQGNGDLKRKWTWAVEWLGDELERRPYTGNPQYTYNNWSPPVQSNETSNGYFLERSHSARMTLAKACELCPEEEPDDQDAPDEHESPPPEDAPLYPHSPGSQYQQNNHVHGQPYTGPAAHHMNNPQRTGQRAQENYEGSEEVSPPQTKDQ
Summary of the method: as §1

UniProt O00487 = target: UniProt O00487
UniProt O00487, sequence (O00487 whole entry): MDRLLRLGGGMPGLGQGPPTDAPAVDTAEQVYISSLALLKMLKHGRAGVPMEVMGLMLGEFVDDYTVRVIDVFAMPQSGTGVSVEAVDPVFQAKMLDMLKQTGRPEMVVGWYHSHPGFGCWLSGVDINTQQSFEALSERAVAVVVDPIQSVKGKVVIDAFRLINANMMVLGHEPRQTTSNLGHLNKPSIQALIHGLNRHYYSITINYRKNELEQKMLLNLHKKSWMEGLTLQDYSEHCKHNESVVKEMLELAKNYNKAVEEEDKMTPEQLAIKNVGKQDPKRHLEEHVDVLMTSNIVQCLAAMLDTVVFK
Summary of the method: as §1

Measured: log2 ratio of Biotin-Ahx-Ub-VS probe labelling

CC(O)CC1CCN(C(=O)CCl)CC1 (stereo not given)
inactive: USP42 0.406 | USP46 -0.263 | USP47 -0.689 | USP48 0.00631 | USP5 -0.447 | USP54 -0.0986 | USP7 -0.335 | USP8 -0.0562 | USP9X -0.195 | UniProt O00487 -0.189
